Measurements from PubChem BioAssay (Tox21).
Inconclusive results are not listed. Activity calls are given as the source filed them. Unless noted, calls come from the whole dose curve; as a rule, active = well fitted curve in the direction sought with a large enough effect in the repeat runs; inconclusive = weak or mixed curves; inactive = no such curve, though single readings can be large; an effect the other way counts as inactive or inconclusive.

Legend:
[1] = qHTS assay to test for compound auto fluorescence at 535 nm (green) in HEK293 cells (AID 720680)
[2] = qHTS assay to test for compound auto fluorescence at 460 nm (blue) in HEK293 cell free culture (AID 720681)
Summary of the method: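 Blue fluorescence (Ex 405/Em 460 nm, triamterene-equivalent) was read immediately after pin transfer of compound or DMSO into medium (DMEM, 10% FBS) without cells.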

[3] = qHTS assay to test for compound auto fluorescence at 535 nm (green) in HEK293 cell free culture (AID 720682)
Summary of the method: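 Steps: dispense DMEM/10% FBS into empty wells; pin in compound or DMSO; measure fluorescence at 485/535 nm. Values are fluorescein equivalents.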

[4] = qHTS assay to test for compound auto fluorescence at 590 nm (red) in HEK293 cell free culture (AID 720683)
Summary of the method: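 Red-channel autofluorescence of compounds in culture medium (DMEM, 10% FBS), no cells, measured at 540/590 nm. Rose Bengal sodium is the reference fluorophore for equivalence.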

[5] = qHTS assay to test for compound auto fluorescence at 590 nm (red) in HepG2 cell free culture (AID 720684)
Summary of the method: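 Cell-free; medium MEM + 10% FBS; compound or DMSO added by pintool; read Ex 540/Em 590 nm; Rose Bengal sodium as red reference fluorophore.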

[6] = qHTS assay to test for compound auto fluorescence at 460 nm (blue) in HepG2 cell free culture (AID 720685)
Summary of the method: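 Cell-free plates of MEM plus 10% FBS received 23 nL compound or DMSO vehicle; blue-channel (405/460 nm) intensity scored against triamterene as reference fluorophore.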

[7] = qHTS assay to test for compound auto fluorescence at 535 nm (green) in HepG2 cell free culture (AID 720686)
[8] = qHTS assay to test for compound auto fluorescence at 460 nm (blue) in HepG2 cells (AID 720687)
Summary of the method: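 Blue-channel autofluorescence (Ex/Em 405/460 nm, triamterene-equivalent) was measured after 1 hr compound exposure at 37 C, 5% CO2. Cells were HepG2, plated overnight at 37 C in MEM plus 10% FBS.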

[9] = biological target: Glucocorticoid receptor (Homo sapiens) (UniProt P04150); test: qHTS assay to identify small molecule agonists of the glucocorticoid receptor (GR) signaling pathway (AID 720691; active = well fitted activation curve with a large enough effect in the signal ratio in the repeat runs, not every such curve was filed as active; the % refers to the signal ratio)
Glucocorticoid receptor (Homo sapiens), sequence (P04150 whole entry, looked up): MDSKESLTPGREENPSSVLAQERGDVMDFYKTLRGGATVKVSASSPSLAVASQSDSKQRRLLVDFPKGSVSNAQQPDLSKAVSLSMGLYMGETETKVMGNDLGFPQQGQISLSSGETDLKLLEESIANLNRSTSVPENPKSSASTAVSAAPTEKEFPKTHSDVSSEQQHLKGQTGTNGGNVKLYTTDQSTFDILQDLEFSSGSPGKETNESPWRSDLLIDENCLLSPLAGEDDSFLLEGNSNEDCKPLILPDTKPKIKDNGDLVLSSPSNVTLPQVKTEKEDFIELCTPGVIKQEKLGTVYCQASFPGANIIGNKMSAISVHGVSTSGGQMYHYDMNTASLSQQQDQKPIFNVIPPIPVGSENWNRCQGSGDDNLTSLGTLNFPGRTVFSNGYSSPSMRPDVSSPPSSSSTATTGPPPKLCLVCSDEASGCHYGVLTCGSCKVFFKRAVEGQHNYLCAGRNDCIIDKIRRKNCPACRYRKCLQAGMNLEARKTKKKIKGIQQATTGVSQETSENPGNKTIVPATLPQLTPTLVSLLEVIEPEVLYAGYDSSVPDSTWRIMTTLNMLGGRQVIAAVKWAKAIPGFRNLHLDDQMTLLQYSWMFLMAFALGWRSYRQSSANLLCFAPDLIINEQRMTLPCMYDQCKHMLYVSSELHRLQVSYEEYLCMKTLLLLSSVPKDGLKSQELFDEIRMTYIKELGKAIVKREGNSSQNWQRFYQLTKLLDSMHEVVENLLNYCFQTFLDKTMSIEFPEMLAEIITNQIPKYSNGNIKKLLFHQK
Summary of the method: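 A HeLa cervical cancer line expressing GR and a glucocorticoid response element-driven beta-lactamase gene is treated with compounds for 18 h; LiveBLAzer B/G FRET substrate is then applied and fluorescence read.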

[10] = biological target: Glucocorticoid receptor (Homo sapiens) (UniProt P04150); test: qHTS assay to identify small molecule antagonists of the glucocorticoid receptor (GR) signaling pathway (AID 720692; active = well fitted inhibition curve with a large enough effect in the signal ratio in the repeat runs, not every such curve was filed as active; the % refers to the signal ratio)
Summary of the method: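 GRE-bla HeLa line, dex-stimulated (5 nM final). Compound exposure 18 h, 37 C. Beta-lactamase FRET read after 2 h RT substrate.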

[11] = qHTS assay to identify small molecule antagonists of the glucocorticoid receptor (GR) signaling pathway - cell viability counter screen (AID 720693); note: nearly all actives have a fitted effect of over 55% in size
[12] = qHTS assay for identifying genotoxic compounds that show differential cytotoxicity against isogenic chicken DT40 cell lines with known DNA damage response pathways - wild type cell line (AID 743012); note: nearly all actives have a fitted effect of over 60% in size
Summary of the method: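 300 wt DT40 cells/well; cpd (DMSO) pintool-transferred after ~0.5 h at 37 C/5% CO2; 40 h incubation; CellTiter-Glo added, 30 min RT; luminescence read.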

[13] = qHTS assay for identifying genotoxic compounds that show differential cytotoxicity against isogenic chicken DT40 cell lines with known DNA damage response pathways - Rev3 mutant cell line (AID 743014); note: nearly all actives have a fitted effect of over 55% in size
[14] = qHTS assay for identifying genotoxic compounds that show differential cytotoxicity against isogenic chicken DT40 cell lines with known DNA damage response pathways - Rad54/Ku70 mutant cell line (AID 743015); note: nearly all actives have a fitted effect of over 60% in size
[15] = qHTS assay to identify small molecule antagonists of the androgen receptor (AR) signaling pathway - cell viability counter screen (AID 743033; note: nearly all actives have a fitted effect of over 45% in size)
[16] = qHTS assay to identify small molecule antagonists of the androgen receptor (AR) signaling pathway using the MDA cell line - cell viability counter screen (AID 743041; note: nearly all actives have a fitted effect of over 45% in size)
Summary of the method: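 Viability read by CellTiter-Fluor fluorescence in the same wells as the antagonist screen, added after 15.5 h of a 16 h, 37C exposure. Human breast carcinoma MDA-kb2 AR-luc cells, compounds co-dosed with agonist R1881.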

[17] = biological target: Androgen receptor (Homo sapiens) (UniProt P10275); test: qHTS assay to identify small molecule antagonists of the androgen receptor (AR) signaling pathway (AID 743035; active = well fitted inhibition curve with a large enough effect in the signal ratio in the repeat runs, not every such curve was filed as active; the % refers to the signal ratio)
Androgen receptor (Homo sapiens), sequence (P10275 whole entry, looked up): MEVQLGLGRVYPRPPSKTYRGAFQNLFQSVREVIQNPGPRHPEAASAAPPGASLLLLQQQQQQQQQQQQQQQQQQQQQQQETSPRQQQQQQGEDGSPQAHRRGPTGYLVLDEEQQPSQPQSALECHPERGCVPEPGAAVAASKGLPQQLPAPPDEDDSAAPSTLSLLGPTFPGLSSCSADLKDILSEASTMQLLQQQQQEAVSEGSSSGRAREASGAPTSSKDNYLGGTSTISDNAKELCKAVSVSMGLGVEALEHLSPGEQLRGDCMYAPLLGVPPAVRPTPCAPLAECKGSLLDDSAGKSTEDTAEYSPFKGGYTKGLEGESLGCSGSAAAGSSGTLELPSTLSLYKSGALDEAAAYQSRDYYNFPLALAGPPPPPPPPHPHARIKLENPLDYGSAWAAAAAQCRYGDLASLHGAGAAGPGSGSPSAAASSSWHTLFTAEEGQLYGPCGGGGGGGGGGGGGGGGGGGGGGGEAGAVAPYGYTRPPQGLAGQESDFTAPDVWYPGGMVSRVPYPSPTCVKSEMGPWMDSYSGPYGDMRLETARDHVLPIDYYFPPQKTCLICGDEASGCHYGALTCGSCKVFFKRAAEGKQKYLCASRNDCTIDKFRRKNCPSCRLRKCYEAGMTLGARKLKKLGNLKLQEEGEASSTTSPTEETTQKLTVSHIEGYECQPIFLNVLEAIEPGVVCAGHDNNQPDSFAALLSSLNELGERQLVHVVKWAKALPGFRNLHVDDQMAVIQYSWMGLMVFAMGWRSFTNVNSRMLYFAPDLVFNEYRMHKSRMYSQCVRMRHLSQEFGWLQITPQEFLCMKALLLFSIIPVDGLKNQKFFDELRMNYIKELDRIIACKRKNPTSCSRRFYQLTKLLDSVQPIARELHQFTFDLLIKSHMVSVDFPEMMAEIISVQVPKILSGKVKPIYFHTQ
Summary of the method: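 In this cell-based reporter screen, compounds were tested in concentration series against R1881-activated HEK293 cells expressing beta-lactamase under UAS control; after 16 h at 37C, FRET substrate was added and fluorescence read 2 h later.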

[18] = biological target: Androgen receptor (Homo sapiens) (UniProt P10275); test: qHTS assay to identify small molecule agonists of the androgen receptor (AR) signaling pathway (AID 743036; active = well fitted activation curve with a large enough effect in the signal ratio in the repeat runs, with a control signal flat, not every such curve was filed as active; the % refers to the signal ratio)
Summary of the method: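 Reporter line: GeneBLAzer AR-UAS-bla-GripTite (HEK293). Steps: plate cells, 4 h rest, add compounds, 16 h at 37C, add LiveBLAzer B/G substrate, 2 h at RT, read fluorescence.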

[19] = biological target: Androgen receptor (Homo sapiens) (UniProt P10275); test: qHTS assay to identify small molecule agonists of the androgen receptor (AR) signaling pathway using the MDA cell line (AID 743040; note: nearly all actives have a fitted effect of over 20% in size)
Summary of the method: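 Luciferase agonist assay: 16 h compound exposure at 37C without CO2 in MDA-kb2 AR-luc cells, whose MMTV promoter responds to both AR and GR. Luminescence measured after 30 min room-temperature incubation with ONE-Glo.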

[20] = biological target: Androgen receptor (Homo sapiens) (UniProt P10275); test: qHTS assay to identify small molecule antagonists of the androgen receptor (AR) signaling pathway using the MDA cell line (AID 743042; note: nearly all actives have a fitted effect of over 55% in size)
Summary of the method: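 Antagonist mode: compounds plus R1881 agonist added to MDA-kb2 AR-luc cells, incubated 16 h at 37C. Luciferase reporter luminescence quantified, with multiplexed CellTiter-Fluor readout for cell viability.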
% is set by controls: 0 for no effect and ±100 for the full control effect.

O=[N+]([O-])c1ccc(CCO)cc1
inactive: outcome [1] | Potency [2] | outcome [3] | outcome [4] | outcome [5] | Potency [6] | outcome [7] | Potency [8] | Potency [9] | Potency [10] | outcome [11] | Potency [12] | Potency [13] | Potency [14] | outcome [15] | Potency [16]

COC(C(=O)O)c1ccccc1 (centres undefined)
inactive: outcome [1] | Potency [2] | outcome [3] | outcome [4] | outcome [5] | Potency [6] | outcome [7] | Potency [8] | Potency [9] | Potency [10] | outcome [11] | Potency [12] | Potency [13] | Potency [14] | outcome [15] | Potency [16]

CC(C=O)Cc1ccc(C(C)C)cc1 (centres undefined)
inactive: outcome [1] | Potency [2] | outcome [3] | outcome [4] | outcome [5] | Potency [6] | outcome [7] | Potency [8] | Potency [9] | Potency [10] | outcome [11] | Potency [12] | Potency [13] | Potency [14] | outcome [15] | Potency [16]

NCC[C@H](O)C(=O)N[C@@H]1C[C@H](N)[C@@H](O[C@H]2O[C@H](CN)[C@@H](O)[C@H](O)[C@H]2O)[C@H](O)[C@H]1O[C@H]1O[C@H](CO)[C@@H](O)[C@H](N)[C@H]1O
inactive: outcome [1] | Potency [2] | outcome [3] | outcome [4] | outcome [5] | Potency [6] | outcome [7] | Potency [8] | Potency [9] | Potency [10] | outcome [11] | Potency [12] | Potency [13] | Potency [14] | outcome [15] | Potency [17] | outcome [18] | Potency [19] | Potency [16] | outcome [20]

Nc1[nH]c(=O)ncc1F
inactive: fluorescence, % of fluorescein [1] 0.0412% [at 18.6 µM] | fluorescence, % of fluorescent control [2] 0.0652% [at 18.6 µM] | activity change [3] 0.004% [at 18.6 µM] | fluorescence, % of fluorescent control [4] -0.113% [at 18.6 µM] | fluorescence, % of Rose Bengal [5] 0.311% [at 18.6 µM] | fluorescence, % of fluorescent control [6] -0.0064% [at 18.6 µM] | fluorescence, % of fluorescein control [7] 0.186% [at 18.6 µM] | fluorescence, % of fluorescent control [8] 0.0009% [at 18.6 µM] | Potency [9] | Potency [10] | outcome [11] | Potency [12] | Potency [13] | Potency [14] | outcome [15] | Potency [16]

CCCCCCCCCCCCCCC
inactive: outcome [1] | Potency [2] | outcome [3] | outcome [4] | outcome [5] | Potency [6] | outcome [7] | Potency [8] | Potency [9] | Potency [10] | outcome [11] | Potency [12] | Potency [13] | Potency [14] | outcome [15] | Potency [16]

CCCCCCOC(=O)CC(CC(=O)OCCCCCC)(OC(=O)CCC)C(=O)OCCCCCC
inactive: outcome [1] | Potency [2] | outcome [3] | outcome [4] | outcome [5] | Potency [6] | outcome [7] | Potency [8] | Potency [9] | Potency [10] | outcome [11] | Potency [12] | Potency [13] | Potency [14] | outcome [15] | outcome [18] | Potency [19] | Potency [16] | outcome [20]

Cc1ccc(N)cc1[N+](=O)[O-]
inactive: outcome [1] | Potency [2] | outcome [3] | outcome [4] | outcome [5] | Potency [6] | outcome [7] | Potency [8] | Potency [9] | Potency [10] | outcome [11] | Potency [12] | Potency [13] | outcome [15] | Potency [17] | outcome [18] | Potency [19] | Potency [16] | outcome [20]

CCN(CC)S(=O)(=O)c1ccc(C(=O)O)cc1
inactive: outcome [1] | Potency [2] | outcome [3] | outcome [4] | outcome [5] | Potency [6] | outcome [7] | Potency [8] | Potency [9] | Potency [10] | outcome [11] | Potency [12] | Potency [13] | Potency [14] | outcome [15] | Potency [16]

CC(C)(C)CC(C)(C)N
inactive: outcome [1] | Potency [2] | outcome [3] | outcome [4] | outcome [5] | Potency [6] | outcome [7] | Potency [8] | Potency [9] | Potency [10] | outcome [11] | Potency [12] | Potency [13] | Potency [14] | outcome [15] | Potency [16]

O=C(O)c1ccccc1S
inactive: outcome [1] | Potency [2] | outcome [3] | outcome [4] | outcome [5] | Potency [6] | outcome [7] | Potency [8] | Potency [9] | Potency [10] | outcome [11] | Potency [12] | Potency [13] | Potency [14] | outcome [15] | Potency [16]

C=C(C)C(=O)OCCC(C)OC(=O)C(=C)C (centres undefined)
inactive: outcome [1] | Potency [2] | outcome [3] | outcome [4] | outcome [5] | Potency [6] | outcome [7] | Potency [8] | Potency [9] | Potency [10] | outcome [11] | Potency [12] | Potency [13] | Potency [14] | outcome [15] | Potency [16]

CC1=CC(=O)CCC1
inactive: outcome [1] | Potency [2] | outcome [3] | outcome [4] | outcome [5] | Potency [6] | outcome [7] | Potency [8] | Potency [9] | Potency [10] | outcome [11] | Potency [12] | Potency [13] | Potency [14] | outcome [15] | Potency [16]

COc1cc(C(=O)N2CCOCC2)cc(OC)c1OC
inactive: outcome [1] | Potency [2] | outcome [3] | outcome [4] | outcome [5] | Potency [6] | outcome [7] | Potency [8] | Potency [9] | Potency [10] | outcome [11] | Potency [12] | Potency [13] | Potency [14] | outcome [15] | Potency [16]
